Screens deposited in PubChem by National Center for Advancing Translational Sciences (NCATS).
CBFb RUNX1 block – blocks binding between human CBF-beta and RUNX1; Q01196+Q13951; AlphaScreen CBFb-His/RUNX1-biotin binding, biochemical; Potency, µM (top dose mostly 59.8 µM), inactives show top-dose activity, negative = inhibition, actives largely listed as inhibitors; 230,000 tested, under 10 active; AID 1477; also: % of control where 0% means no effect
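CBFb-His/RUNX1-biotin, 30 nM each, preincubated 20 min RT; compound 15 min RT; Ni + streptavidin beads 50 ng each, 90 min RT; AlphaScreen read.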
TSG101-PTAP inh – blocks PTAP/TSG101 interaction to inhibit HIV-1 budding; AID 493005; Fluorescence polarization, FITC-PTAP peptide / Tsg101 binding; Potency, µM (series often up to 115 µM), inactives show top-dose activity change, negative = inhibition, most hits filed as inhibitors; 340,000 tested, under 10 active; Q99816; active = well fitted inhibition curve with a large enough effect in the main read-out, with a control signal flat, not every such curve was filed as active; inconclusive = small, poorly fitted or top-dose-only effect, or effect the other way, or a change in a side signal; inactive = no such curve, though single readings can be large or run the other way; also: potency is read from the fitted curve at half-maximal effect; % of control where 0% means no effect
Target sequence (Q99816 whole entry, looked up): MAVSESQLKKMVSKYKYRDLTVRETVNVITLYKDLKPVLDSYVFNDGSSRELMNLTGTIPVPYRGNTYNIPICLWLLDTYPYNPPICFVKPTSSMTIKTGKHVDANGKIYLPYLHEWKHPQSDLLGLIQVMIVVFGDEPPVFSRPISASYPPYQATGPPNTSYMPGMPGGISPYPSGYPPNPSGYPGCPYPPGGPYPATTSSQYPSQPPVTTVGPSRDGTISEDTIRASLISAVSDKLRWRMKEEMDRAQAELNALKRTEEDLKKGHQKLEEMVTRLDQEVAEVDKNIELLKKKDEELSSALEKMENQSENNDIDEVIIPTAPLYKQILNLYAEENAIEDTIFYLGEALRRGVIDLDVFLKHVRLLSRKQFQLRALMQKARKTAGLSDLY
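Fluorescence anisotropy tracks displacement of a FITC-tagged PTAP peptide (50 nM) from the Tsg101 binding domain (10 uM), following a 20 min room-temperature incubation at pH 7.5.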
MBNL1 CUG block – inhibitors of human MBNL1 binding to CUG repeat RNA. Q9NR56. TR-FRET MBNL1-His/biotin-(CUG)12 binding, 665/545 ratio. Potency, µM (doses to about 57.5 µM), without a hit: at the highest dose activity change, negative = inhibition, hits mostly inhibitors. 280,000 tested, 0.036% active. AID 2675; active = well fitted inhibition curve with a large enough effect in the signal ratio, with a control signal flat, not every such curve was filed as active; inconclusive = small, poorly fitted or top-dose-only effect, or effect the other way, or a change in a side signal; inactive = no such curve, though single readings can be large or run the other way; the % refers to the signal ratio; also: potency is read from the fitted curve at half-maximal effect; % is scaled to controls: 0 for no effect and ±100 for the full control effect
Target sequence (Q9NR56 whole entry, looked up): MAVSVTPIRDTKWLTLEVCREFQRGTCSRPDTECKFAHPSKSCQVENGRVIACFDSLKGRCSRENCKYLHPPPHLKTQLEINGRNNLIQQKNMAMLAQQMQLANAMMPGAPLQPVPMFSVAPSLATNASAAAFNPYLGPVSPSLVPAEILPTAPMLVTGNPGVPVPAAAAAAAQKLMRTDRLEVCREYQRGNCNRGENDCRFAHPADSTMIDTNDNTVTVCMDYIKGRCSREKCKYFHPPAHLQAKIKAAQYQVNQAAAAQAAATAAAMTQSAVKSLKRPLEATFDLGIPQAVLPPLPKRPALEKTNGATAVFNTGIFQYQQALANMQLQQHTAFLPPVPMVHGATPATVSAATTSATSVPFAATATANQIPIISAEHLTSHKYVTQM
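Compounds (final 92 nM to 58 uM) are added to His-tagged MBNL1 and biotin-(CUG)12, then terbium anti-His antibody and streptavidin-XL665 (5 nM final). After 60 min at room temperature, the 665/545 nm ratio is read.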
Vif-APOBEC3F blk – Vif-A3F binding inhibition. 390,000 tested, 0.2% active. Potency, µM (top dose mostly 46.1 µM), inactives show top-dose activity, negative = active. HeLa A3F-eYFP + Vif (tagged APOBEC3F with the HIV-1 protein that degrades it), YFP fluorescence increase; also: potency is read from the fitted curve at half-maximal effect; % of control where 0% means no effect; nearly all actives have a fitted effect of over 65% in size
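HeLa cells stably expressing Vif plus C-terminally eYFP-tagged A3F were seeded, incubated overnight at 37 deg C, dosed with compound, incubated overnight again at 37 deg C. Yellow fluorescence (Ex 488/Em 500-530) reported blocked Vif-mediated A3F-eYFP degradation.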
Epigenetic derep – epigenetic control regulation, reporter derepression; murine LDR cells, GFP reporter derepression, 30 h; Potency, µM (titrated, usually from 53.9 µM), for inactives: at the top dose GFP activation, most hits filed as activators; 280,000 tested, 0.2% active; AID 1865; also: potency is read from the fitted curve at half-maximal effect; % of control where 0% means no effect; nearly all actives have a fitted effect of over 60% in size
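Reporter derepression read as number of fluorescent GFP-positive objects, 20-120 um in size, counted by laser-scanning cytometer. Mouse LDR line with an epigenetically silenced CMV-GFP locus; compound incubation 30 h, 37 C.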
Vif-A3G inh – blocks the Vif interaction with human APOBEC3G; 410,000 tested, 0.076% active; Q9HC16; Potency, µM (top dose mostly 46.1 µM), for inactives: at the top dose activity, negative = active, most hits filed as inhibitors; HeLa A3G-eYFP + Vif (tagged APOBEC3G with the HIV-1 protein that degrades it), YFP fluorescence, overnight; also: potency is read from the fitted curve at half-maximal effect; % is scaled to controls: 0 for no effect and ±100 for the full control effect; nearly all actives have a fitted effect of over 60% in size
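Read-out is eYFP fluorescence (Ex 488/Em 500-530) from Vif-expressing HeLa A3G-eYFP cells; more signal means A3G escaped Vif-mediated degradation. Cells plated overnight, compound pinned in, incubated overnight at 37 deg C.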
Starred values were filed as active, the others as inactive; ? = inconclusive; / = no result given. Only some compounds are listed: those with a hit (about 0.37% of all), similar ones and a draw of the others. Unless noted, calls follow the shape of the dose curve; as a rule, active = well fitted curve in the direction sought with a large enough effect; inconclusive = small, poorly fitted or top-dose-only effect, or another doubt; inactive = no such curve, though single readings can be large; an effect the other way counts as inactive or inconclusive.

SMILES | CBFb RUNX1 block | TSG101-PTAP inh | MBNL1 CUG block | Vif-APOBEC3F blk | Epigenetic derep | Vif-A3G inh
Oc1ccc(C=NNC(=S)Nc2ccc(F)cc2)c(O)c1 | / | -5% | / | 25µM* | / | ?
S=c1[nH]cnc2sc(-c3ccccc3)cc12 | 0% | 0% | 247% | 5.6µM* | 1% | -4%
COc1ccc(/C=C2\SC(=N)N(c3nccs3)C2=O)cc1OC | -26% | 0% | 28% | ? | ? | ?
Cc1ccc(C(=O)/C=C/c2c[nH]c3ccccc23)cc1 | 2% | -5% | 12% | -8% | ? | -27%
Cn1nnnc1SCc1nc2scc(-c3ccc(Cl)cc3)c2c(=O)[nH]1 | 6% | -1% | 11% | 22µM* | ? | -21%
CCNc1nc(C#N)nc(Nc2ccccc2)n1 | / | / | / | / | / | -11%
COc1ccc2c(C)cc(SCC(=O)N3CCOCC3)nc2c1 | 7% | 8% | 7% | 25µM* | 8% | ?
Cc1[nH][nH]c(=O)c1C(c1c(C)[nH][nH]c1=O)c1cn(Cc2ccccc2Cl)c2ccccc12 | -25% | -6% | 2% | -8% | 1% | 11µM*
COc1ccc(C)cc1Nc1n[n+](-c2ccccc2)c(-c2cc([N+](=O)[O-])cc(OC)c2O)s1 | / | ? | 12% | 22µM* | / | -9%
CN(C)c1ccc(/C=N/NC(=O)c2ccccc2Cl)cc1 | 9% | 1% | ? | 2% | -1% | 10µM*
O=C1CSC(=S)N1c1cccnc1 | -5% | 2% | 6% | -6% | -1% | 1%
CCN1C(=O)/C(=C/c2ccc(N3CCCC3)cc2)NC1=S | ? | ? | / | 25µM* | ? | 8.9µM*
CCOC(=O)CCc1ccc(NC(=O)/C=C/c2ccc([N+](=O)[O-])o2)cc1 | / | 1% | / | 11µM* | / | 7.9µM*
Oc1c(C=Nc2ccccc2)sc2ccccc12 | 6% | ? | 10% | -12% | 0% | ?
CCOC(=O)CSc1ccc2ccccc2n1 | 8% | -1% | -6% | -15% | -4% | 1%
Cc1ccccc1C([O-])=Nc1ccc[n+](-c2nc3ccccc3nc2NS(=O)(=O)c2ccccc2)c1 | -16% | -6% | / | 13µM* | -1% | -7%
Cc1ccc2c(/C=C/c3c[nH]c4ccccc34)ccnc2c1C | / | / | / | / | / | 11µM*
Cc1cc2c(cc1C)N[C@]1(C[C@H]3CCCC(=O)N4CC[C@@H](C1)[C@@H]34)C(=NCc1ccccc1)N2 | / | / | / | / | / | 3%
CC(Oc1ccccc1)C(=O)N[C@@H]1C(=O)N2C(C(=O)OCC3CCCCC3)C(C)(C)S[C@H]12 (stereo not given in full) | / | / | / | / | / | 1%
Cc1ccc(CNc2ccc3c(c2)OCO3)cc1 | ? | ? | ? | 25µM* | 15% | 22µM*
Cc1ccccc1CSc1cn(CCNC(=O)c2cccs2)c2ccccc12 | / | / | / | -10% | 0% | -3%
NC(=O)N/N=C/c1ccc(-c2ccc([N+](=O)[O-])cc2)o1 | -3% | 1% | ? | 5% | -3% | 2%
Cc1nn(-c2ccccn2)c2c1-c1nc(N)sc1CC2 | / | / | / | / | / | -17%
Oc1sc(C=Nc2ccccc2)c2ccccc12 | -2% | ? | ? | 25µM* | ? | 11µM*
CCN(CC)c1ccc(/C=C/c2ccccn2)cc1 | / | / | / | / | / | 3.2µM*
SMILES | CBFb RUNX1 block | TSG101-PTAP inh | MBNL1 CUG block | Vif-APOBEC3F blk | Epigenetic derep | Vif-A3G inh
CCOC(=O)c1c(Nc2ccc(Cl)cc2)sc(/C=C2\C=Nc3ccccc32)c1O | -4% | 11% | -3% | 7.1µM* | 7.1µM* | -18%
O=C(C[N+]12CN3CN(CN(C3)C1)C2)c1ccc(O)c(O)c1 | / | / | / | / | / | 3%
O=C(CCC(=O)Nc1ccc(F)cc1)N/N=C/c1ccc(O)cc1O | -17% | 0% | 18% | -14% | 1% | -5%
O=C(N/N=C/c1c(O)n(-c2ccc(Cl)cn2)c(=O)c2ccccc12)c1ccncc1 | 11% | ? | ? | 22µM* | 0% | -19%
CCn1c(C)cc(/C=C2\NC(=O)N(CC(=O)Nc3ccc(F)cc3)C2=O)c1C | 11% | 0% | 20% | 5% | 25µM* | 0%
N#Cc1ccc(-c2cccs2)nc1SCC(=O)Nc1cccc(C(F)(F)F)c1 | / | / | / | -21% | 3% | -14%
CC(C)c1ccc(C2C(C#N)=C(N)N3C(=C2C#N)Sc2ccccc23)cc1 (stereo not given) | -1% | / | 122% | / | 20µM* | /
CCN(CC)C(=O)c1ccc(/C=C/c2c[nH]c3ccccc23)[n+](C)c1 | 5% | ? | ? | 13µM* | ? | ?
O=C(O)Cn1c2ccccc2c2nc3ccccc3nc21 | / | / | / | 8.9µM* | / | ?
CCOC(=O)/C(=C\C=C1/Sc2cc(OCC)c(OCC)cc2N1CC)C(C)=O | 3% | ? | ? | -89% | 5.6µM* | 9%
N=c1c(C(=O)NCc2ccco2)cc2c(=O)n3ccccc3nc2n1Cc1ccccc1 | -2% | -5% | ? | 4% | 0% | -2%
Cc1cc2nc(-c3ccc(SCC(=O)Nc4ccc(S(=O)(=O)N5CCCC5)cc4)nc3)[nH]c2cc1C | -2% | 16% | 416% | 11µM* | 7% | -7%
COc1ccc(C2Nc3cccc4cccc(c34)N2)cc1 | -3% | -6% | 15% | -3% | -1% | 1%
O=c1[nH]c(CN2CCN(c3ccccc3)CC2)nc2scc(-c3ccccc3)c12 | -6% | -1% | / | 22µM* | ? | ?
C(=Cc1c[nH]c2ccccc12)c1ccc2ccccc2n1 | / | 8% | / | 25µM* | / | ?
COc1cc(/C=C2\SC(N)=NC2=O)cc(Cl)c1O | / | 31% | ? | 11µM* | / | -18%
Cc1nc(NCC(=O)c2c[nH]c3ccccc23)sc1C | / | / | / | / | / | -6%
CC(=O)Nc1ccc(S(=O)(=O)Nc2nc3ccccc3nc2N2CCCCCC2)cc1 | 1% | 0% | 3% | -1% | -3% | 0%
COCc1ccc(O)c2ncccc12 | / | -6% | 12% | 3% | 4.5µM* | 10µM*
Cc1ccc2c(c1)=N/C(=N\c1[nH]c(O)c3ccccc13)N=2 | / | / | / | -12% | / | -20%
O=C(O)c1ccc(NC(=O)c2cc3c([nH]c2=O)CCCC3=O)cc1 | / | / | / | / | / | 5%
CNc1ccc(/C=C2\C=Cc3ccccc32)cc1OC | / | / | / | / | / | -21%
